HepG2 tox: HepG2 cytotoxicity, counter-screen for TGF-b inhibitors; HepG2 CAGA-GFP viability, ATP luminescence, 18 h; Potency, µM (highest dose often 46.1 µM), hits mostly cytotoxic; actives 0.76% (n = 410,000)
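CellTiter-Glo luminescence gave cytotoxicity after 18 hours at 37 degrees C. The cells were HepG2 CAGA-GFP in 1% FBS DMEM, stimulated with 500 pg/mL TGF-beta after compound addition. %Activity was normalised to no-cell wells (complete cell-killing) and DMSO (no toxicity), and curves were fitted and classified.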
S2 tox: viability counter-screen for ATXN expression inhibitors; S2 cells (HEK-293 line with an ATXN2-luciferase reporter) viability, CellTiter-Fluor protease fluorescence, 24 h; Potency, µM (titrated, usually from 56.7 µM), most hits filed as cytotoxic; actives 0.49% (n = 400,000); note: nearly all actives have a fitted effect of over 40% in size
TGFb inhibitor: inhibitors of TGF-b signaling; HepG2 CAGA-GFP TGF-b/SMAD3 reporter, GFP fluorescence, 18 h; TGF-beta stimulated, 500 pg/mL final; AID 588855; Potency, µM (series often up to 46.1 µM), most hits filed as inhibitors; actives 1.2% (n = 410,000); note: nearly all actives have a fitted effect of over 65% in size
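Smad-responsive CAGA-GFP expression was quantified in HEPG2 cells exposed to compounds and 500 pg/mL final TGF-beta for 18 h at 37 degrees C; unstimulated wells defined full inhibition.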
ATXN2 expr inh: reduces ATXN2 reporter expression in HEK-293 cells; HEK-293 ATXN2-luciferase reporter, luminescence, 24 h; Potency, µM (doses to about 57 µM), usual class: inhibitors; actives 0.72% (n = 360,000); note: nearly all actives have a fitted effect of over 55% in size
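ATXN2-luciferase reporter cells (luciferase flanked by upstream and downstream ATXN2 gene portions) were treated 24 h at 37 °C with compounds at up to 57 uM. SteadyGlo luminescence gave expression; GF-AFC fluorescence gave viability.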
IL1B secr inh: blocks inflammasome-driven IL-1 beta release. activity change, % at 57.5 µM. AID 743279. actives 4.7% (n = 360,000). THP-1 LPS/ATP IL-1B secretion, AlphaLISA, 16 h; hits give low values; in the data active = activity change below about -50%; inconclusive = mostly about -30% to -49%
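THP-1 cells pretreated 1 hr with compounds (up to 57.5 uM final), then stimulated with LPS (250 ng/mL final) plus ATP (1.25 mM final); secreted IL-1B measured by AlphaLISA after 16 hr, decreased signal indicating inhibition.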
Numbers stand for hits; - = inactive; ? = inconclusive; . = no result given; ! = repeats disagree; [ ] = another dose, or the depositor's remark. Hits are enriched below; roughly 5.7% of the tested compounds scored in any of these assays. Unless noted, calls come from the whole dose curve; as a rule, active = well fitted curve in the direction sought with a large enough effect; inconclusive = small, poorly fitted or top-dose-only effect, or another doubt; inactive = no such curve, though single readings can be large; an effect the other way counts as inactive or inconclusive.

SMILES | HepG2 tox | S2 tox | TGFb inhibitor | ATXN2 expr inh | IL1B secr inh
Cc1csc(NC(=O)C(Cl)c2ccccc2)n1 (configuration not stated) (tested in a mixture with another compound) | - | - | - | - | -
COc1ccccc1N1C(=O)NC(=O)/C(=C/c2ccc([N+](=O)[O-])s2)C1=O | - | - | ? | - | -62
CCn1nc(/C=C/c2ccccc2)nc2c(=O)n(C)c(=O)nc1-2 | 0.89µM | . | 0.4µM | ? | -110
Cc1ccc(/C=C2\C(=O)NC(=S)N(c3ccc(F)cc3)C2=O)o1 | - | - | - | . | -
O=c1[nH]/c(=C\c2ccc(N(CCCl)CCCl)cc2)c(=O)[nH]/c1=C\c1ccc(N(CCCl)CCCl)cc1 | - | . | - | . | .
CN(C)C1(CNC(=O)c2ccc(NS(=O)(=O)c3ccc(Cl)c(Cl)c3)cc2)CCCCC1 | - | - | - | - | -
COc1cc(NC(=O)c2cccc3c(-c4cccnc4)coc23)cc(OC)c1OC | - | ? | - | 11.2µM | -77.7
Cc1ccc(/C=C2\C(=O)NC(=S)N(c3ccccc3F)C2=O)s1 | - | ? | ? | 32µM | -99
C[N+]1(C)[C@@H]2CC(OC(=O)[C@H](CO)c3ccccc3)C[C@H]1[C@H]1O[C@@H]12 (some centres not stated) | . | . | . | - | .
CC(C)(N)Cc1ccccc1Cl | . | - | . | - | .
COc1ccc(/C=C2/C(=O)N(Cc3ccco3)C(=O)N(C(C)C)C2=O)cc1 | - | ? | - | . | -
CCc1nc2ccc(C(=O)N3CCN(C(=O)c4ccco4)CC3)cn2c1N(C)Cc1ccc(OC)cc1 | - | - | ? | - | -
CN[C@@H]1Cc2cccc3[nH]c(=O)n(c23)C1 | . | . | . | - | .
CC(C)N1C(=O)/C(=C/C=C/c2ccco2)C(=O)N(Cc2ccco2)C1=O | - | ? | - | ? | -106
CN(C)C1(CNC(=O)Nc2ccc(Cl)c(Cl)c2)CCCCC1 | 15.8µM | ? | ? | ? | -72.4
O=C(Cn1c(=O)oc2cc(S(=O)(=O)NCc3ccccc3)ccc21)Nc1cccc(F)c1 | - | - | ? | - | .
CC1Cc2ccccc2N1C(=O)COC(=O)c1ccc(Cl)nc1 (configuration not stated) | - | - | - | - | -
CCOC(=O)c1c(C)n(Cc2ccccc2)c2ccc(OCC(O)Cn3nc(C)nc3C)cc12 (configuration not stated) | - | - | - | ? | ?
N#CC(C#N)=NNc1ccc(-n2ccc(C(F)(F)F)n2)cc1 | - | ? | 3.16µM | ? | -83.2
CCOc1ccc(-n2c(-c3cccs3)nc3ccccc3c2=O)cc1 | - | - | - | ? | -
CC1(C)CC(CCNCc2ccc3c(c2)OCO3)(Cc2ccccc2)CCO1 (configuration not stated) | - | - | - | - | -96.4
CN(CC(=O)Nc1cccc(F)c1)CC(=O)Nc1cccc(S(=O)(=O)N(C)c2ccccc2)c1 | - | ? | ? | ? | -78.8
CC(=O)Nc1cc(-c2ccc(C(=O)NC3CC3)cc2)cn2c(-c3ccc(F)c(Cl)c3)cnc12 | - | - | ? | - | -
COc1ccc2c(c1)CCc1c(C(=O)Nc3c(C)nn(Cc4ccccc4C)c3C)noc1-2 | - | ? | 12.6µM | - | .
CCN1C(=O)/C(=C/c2ccc(N(CC)CC)cc2OC)C(=O)NC1=S | - | - | - | ? | -55.0
SMILES | HepG2 tox | S2 tox | TGFb inhibitor | ATXN2 expr inh | IL1B secr inh
CCc1ccc(NC(=O)c2cnc3sc(N4CCCC4)nn3c2=O)cc1 | - | . | ? | . | .
Cn1c(O)c(/C=C2\N=c3ccccc3=C2CCNC(=S)NC2CC2)c(=O)n(C)c1=O | - | ? | - | ? | -96.0
CCOC(=O)c1ccc(N2C(=O)c3n[nH]c(-c4cccs4)c3C2c2ccc(Cl)cc2Cl)cc1 (configuration not stated) | - | ? | 4.47µM | ? | .
C[C@H]1CNC(=O)c2c(C(=O)N3CCN(C(=O)OC(C)(C)C)CC3)ncn21 | - | ? | - | ? | -
O=Cc1cn(Cc2c(F)cccc2Cl)c2ccccc12 | - | ? | 3.55µM | . | -
CC(C)(C)c1cc([N+](=O)[O-])cc(C(C)(C)C)c1O | - | ? | 7.9µM | ? | -
CCOC(=O)c1c(C)n(Cc2ccccc2)c2ccc(OCC(O)CNC(C)(C)C)cc12 (configuration not stated) | 18µM | . | ? | 14µM | -96
O=c1[nH]c2ccccc2n1C1CCN(Cc2ccc(-c3nc4ccccc4nc3-c3ccccc3)cc2)CC1 | . | ? | . | - | -
N/C(=N\[N+](=O)[O-])N/N=C/c1ccc(O)cc1 | - | - | - | - | -
CCOc1ccc(-c2cc(C)[n+](CCO)c(-c3ccc(OCC)cc3)c2)cc1 | - | - | - | -[11.3 µM] | -75
C[C@@H]1CN([C@@H](C)CO)C(=O)CCCn2nncc2CO[C@@H]1CN(C)C(=O)Nc1ccc(N2CCCCC2)cc1 | - | - | - | - | -
Cc1nn(C(C)(C)C)c(C)c1/C=N/OC(=O)Nc1ccc(Cl)cc1 | - | - | ? | - | -93.7
COc1ccc2nc(-c3ccc(CN4CCC(n5c(=O)[nH]c6ccccc65)CC4)cc3)c(-c3ccccc3)nc2c1 | . | ? | . | - | -60.6
O=C(CNC(=O)c1ccccc1Cl)Nc1ccc(Br)cc1C(=O)c1ccccc1 | - | - | - | - | -
CCCN1CCO[C@@H]2c3cc(O)ccc3OC[C@@H]21 | . | . | . | - | .
CC(=O)[O][Hg][c]1ccccc1 | . | 4.5µM | . | 4.5µM | .
CCCCNC(=O)c1cc(-c2cccnc2)nc2ccc(S(=O)(=O)NCCCC)cc12 | - | ? | - | - | .
CN1CCN(c2ccc([N+](=O)[O-])c(N3CCCCC3)c2)CC1 | - | ? | - | - | -
COc1cc(NC(=O)c2cc3cc4ccc(C)cc4nc3o2)cc(OC)c1OC | - | ? | - | ? | .
C=C(C=O)CC1CC(O)[C@]2(C)OC3CC4OC5C[C@]6(C)O[C@]7(C)CCC8OC9C[C@]%10(C)OC%11C(C)=CC(=O)OC%11CC%10OC9C[C@@H](C)C8OC7CC6O[C@]5(C)CC5OC5C4OC3CC2O1 (some centres not stated) | - | . | ? | ? | -104.3
